Source: the supplement of paper PMC10338343
± gives the standard deviation.

Columns and labels:
[1] = test system: MILI (PIWIL2) piRISC loaded with L1MC piRNA (26 nt); assay: pre-steady-state target cleavage rate (min^-1); guide: L1MC piRNA 5'p-UAACUAAAUACUAUGCAAGCUGUAGG; higher = faster piRNA-guided slicing of the target
How it was run: (§1)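 Cleave-'n-Seq used a transcribed, DNA-blocked target RNA library at 0.1 nM and active affinity-purified piRISC with one synthetic guide at 1 nM, with or without 500 nM GTSF1 partner protein, in HEPES–potassium acetate buffer at 33 °C for 0–8 or 0–960 min. Uncleaved targets were sequenced and normalised to depth and to weakly complementary targets, and three trials were pooled with k3 capped at 0.0001 min^-1. The pre-steady-state cleavage rate was estimated by a burst-and-steady-state fit.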

[2] = test system: EfPiwi piRISC loaded with L1MC piRNA (26 nt); assay: pre-steady-state target cleavage rate (min^-1); auxiliary factor: 500 nM Ephydatia muelleri Gtsf1; guide: L1MC piRNA 5'p-UAACUAAAUACUAUGCAAGCUGUAGG; MIWI and MILI are mouse PIWI proteins and EfPiwi is from a freshwater sponge; tags in brackets are library labels; higher = faster piRNA-guided slicing of the target
How it was run: as §1

[3] = auxiliary factor: 500 nM mouse GTSF1
[4] = auxiliary factor: none (no GTSF1)

| Sequence | pre-steady-state target cleavage rate [1, 3] | pre-steady-state target cleavage rate [1, 4] | pre-steady-state target cleavage rate [2] |
| --- | --- | --- | --- |
| UCCUGGUUGUGCUUGCAUAGUAUUUAGUUA | 0.168 ± 0.018 | 0.0141 ± 0.004 | 0.0119 ± 0.0045 |
| UCCUGCUACCGCUUGCAUAGUAUUUAGUUA | 0.368 ± 0.035 | 0.0103 ± 0.0044 | 0.0156 ± 0.005 |
| UCCUGGAUGGGCUUGCAUAGUAUUUAGUUA | 0.17 ± 0.021 | 0.0171 ± 0.0035 | 0.0238 ± 0.0063 |
| UCCUGGAUCAGCUUGCAAUGUAUUUAGUUA | 0.0475 ± 0.011 | 0.00413 ± 0.0025 | 0.00462 ± 0.0039 |
| UCCUGGAUCAGCAUGCAUAGUAAUUAGUUA | 0.181 ± 0.025 | 0.00637 ± 0.0027 | 0.00437 ± 0.0016 |
| UCCUGGAUCAGCUUGCAUAGUAUUUAGUUG [g2:g22:cont:t1G] | 0.285 ± 0.018 | 0.00983 ± 0.0019 | 0.0209 ± 0.0054 |
| UCCUCCUACAGCAUGCAUAGUAUUUUGUUA | 0.143 ± 0.02 | 0.00296 ± 0.0027 | 0.00297 ± 0.0021 |
| UCCUGGAAGUGCUUGCAUAGUAUUUAGUUA | 0.127 ± 0.013 | 0.00836 ± 0.0022 | 0.00537 ± 0.0019 |
| UCCUGGAUCAGCAUGCAUAGUUUUUAGUUA | 0.0257 ± 0.0092 | 0.00668 ± 0.0023 | 0.00291 ± 0.0027 |
| UCCUGGAUGUGCUUGCAUAGUAUUGUAGUUA | 0.0838 ± 0.018 | 0.0048 ± 0.0032 | 0.00579 ± 0.0041 |
| UCCUCCUACAGUUGCAUAGUAUUUAGUUA | 0.255 ± 0.014 | 0.00612 ± 0.0019 | 0.0777 ± 0.021 |
| UCCUGGAUGUCCCUUGCAUAGUAUUUAGUUA | 0.116 ± 0.021 | 0.00815 ± 0.0024 | 0.00608 ± 0.0026 |
| UCCUGGAUCAGCAUGCAUAGUAUUUAGUAA | 0.246 ± 0.012 | 0.00355 ± 0.0026 | 0.00497 ± 0.0029 |
| UCCUGGUACUGCUAGCAUAGUAUUUAGUUA | 0.174 ± 0.02 | 0.0113 ± 0.003 | 0.00467 ± 0.0022 |
| UCCUGGAUGAGCAUGCAUAGUAUAUAGUUA | 0.213 ± 0.022 | 0.00752 ± 0.0029 | 0.00333 ± 0.0032 |
| UCCUGGAUCAGCUUGCAUAGUAUAAAGUUA | 0.171 ± 0.018 | 0.00561 ± 0.0029 | 0.00752 ± 0.0027 |
| UCCUGGAACAGCUUGCAUACUAUUUAGUUA | 0.0842 ± 0.014 | 0.00298 ± 0.0025 | 0.00571 ± 0.0014 |
| UCCUCCUACAGCUUCAUAGUAUUUAGUUA | 0.238 ± 0.013 | 0.0049 ± 0.002 | 0.0399 ± 0.015 |
| UCCUCCUUCAGCUUGCAUAGUAUUUAGUAA | 0.228 ± 0.021 | 0.00401 ± 0.0018 | 0.012 ± 0.005 |

| Sequence | pre-steady-state target cleavage rate [1, 3] | pre-steady-state target cleavage rate [1, 4] | pre-steady-state target cleavage rate [2] |
| --- | --- | --- | --- |
| UCCUGGAUCAGGUUGCAUAGUAUUAAGUUA | 0.144 ± 0.017 | 0.00601 ± 0.0021 | 0.00407 ± 0.0025 |
| UCCUGGAUCAGCUUGCAUAGUAUCUAGUUA | 0.205 ± 0.02 | 0.00466 ± 0.0024 | 0.0167 ± 0.005 |
| UCCUGGAUGUCCUUGCAUAGUAUUUAGUUUA | 0.104 ± 0.015 | 0.00891 ± 0.0035 | 0.00634 ± 0.003 |
| UCCUGCUACAGCUUGCUUAGUAUAUAGUUA | 0.206 ± 0.028 | 0.00313 ± 0.0023 | 0.0125 ± 0.0047 |
| UCCUCCUCAGCUUGCAUAGUAUUUAGUUA | 0.258 ± 0.015 | 0.00784 ± 0.0019 | 0.0735 ± 0.017 |
| UCCUCCUACUGCUUGCAUAGUAUUUAGUUA | 0.27 ± 0.016 | 0.00899 ± 0.0022 | 0.0494 ± 0.015 |
| UCCUGGAACAGCUAGCUUAGUAUUUAGUUA | 0.186 ± 0.015 | 0.0065 ± 0.0023 | 0.00846 ± 0.0037 |
| UCCUGGAAGAGCUUGCAUAGUAUAUAGUUA | 0.173 ± 0.019 | 0.00457 ± 0.0025 | 0.0114 ± 0.0044 |
| UCCUCCUACAGCUUGCAUAGUAUUUGGUUA | 0.279 ± 0.024 | 0.00706 ± 0.0026 | 0.00583 ± 0.0021 |
| UCCUGGAACAGCAUGCAUAGUAUAUAGUUA | 0.247 ± 0.025 | 0.0058 ± 0.0025 | 0.0106 ± 0.005 |
| UCCUGGAUGAGCUUGCAUAGUAUUUCAGUUA | 0.207 ± 0.048 | 0.00415 ± 0.0028 | 0.00264 ± 0.0023 |
| UCCUGGAUCAGCUUGCAUAGUUUUAAGUUA | 0.0366 ± 0.008 | 0.00531 ± 0.0024 | 0.00285 ± 0.0028 |
| UCCUGGAUCAGGUUGCAUAGUAUUUUGUUA | 0.101 ± 0.015 | 0.00364 ± 0.0028 | 0.00406 ± 0.0022 |
| UCCUGGAACAGCAUGGAUAGUAUUUAGUUA | 0.243 ± 0.016 | 0.00742 ± 0.0028 | 0.00527 ± 0.0017 |
| UCCUGGAUCAGCUAGCAUAGUAUUAAGUUA | 0.247 ± 0.019 | 0.00556 ± 0.0019 | 0.00318 ± 0.002 |
| UCCUGCUACAGCUAGCAUACUAUUUAGUUA | 0.112 ± 0.018 | 0.0037 ± 0.0024 | 0.0063 ± 0.0019 |
| UCCUGGAUCUGCUUGCAAAGUAUUUAGUUA | 0.0598 ± 0.013 | 0.0085 ± 0.0023 | 0.0405 ± 0.011 |
| UCCUGGAUGACGUUGCAUAGUAUUUAGUUA | 0.176 ± 0.02 | 0.00683 ± 0.0027 | 0.00512 ± 0.0026 |
